{
  "source": "ChEMBL document CHEMBL1157539",
  "about": "“Thousands of chemical starting points for antimalarial lead identification” (Nature, 2010)",
  "note": "Where “and” joins values, the source holds several entries; their conditions need not be identical. Identical values can stand only once.",
  "data": [
    {"tested_on": "Plasmodium falciparum", "test": "GSK_TCMDC: Inhibition of Plasmodium falciparum Dd2 in whole red blood cells, using parasite LDH activity as an index of growth. Test compounds present at 2uM", "format": "functional", "units": {"Inhibition": "%"}, "values": [
      {"smiles": "COC(=O)c1ccc(-c2ccc(C(=O)NCC3CCN(c4nc(N)c5cc(OC)c(OC)cc5n4)CC3)cc2)cc1", "Inhibition": 100},
      {"smiles": "Br.CCCOc1ccc(OCCCON2C(=N)N=C(N)NC2(C)C)cc1", "Inhibition": 94},
      {"smiles": "Cc1cc(NC(=O)Nc2ccc(Cl)cc2F)c2ccccc2n1", "Inhibition": 71},
      {"smiles": "CCOc1ccc2[nH]c(C)cc(=NN=Cc3ccccc3F)c2c1", "Inhibition": 99},
      {"smiles": "CCCCOC(=O)c1ccc(NC(=O)Nc2ccc(Cn3ncc(N4CCCNCC4)c(Cl)c3=O)cc2)cc1.O=C(O)C(F)(F)F", "Inhibition": 74},
      {"smiles": "O=C(Cn1c(CCc2cccc(F)c2F)nc(=O)c2ccccc21)N(Cc1ccc(-c2ccc(C(F)(F)F)cc2)cc1)C1CCN(C2CCOCC2)CC1.O=C(O)C(O)C(O)C(=O)O", "Inhibition": 76},
      {"smiles": "O=C(NCC(CCN1CCC(c2c[nH]c3ccccc23)CC1)c1ccccc1)Nc1ccc(Cl)c(Cl)c1", "note": "(stereo not given)", "Inhibition": 53},
      {"smiles": "O=C(Nc1cccc(F)c1)N(Cc1ccc(-c2cccc(CN3CCNCC3)c2)cc1)C1CCN(Cc2ccccc2)CC1.O=C(O)C(F)(F)F", "Inhibition": 54},
      {"smiles": "CN(CCS(C)(=O)=O)Cc1ccc(-c2ccc3ncnc(Nc4ccc(OCc5cccc(F)c5)c(Cl)c4)c3c2)o1.Cc1ccc(S(=O)(=O)O)cc1", "Inhibition": 65},
      {"smiles": "C=C[C@H]1CN(CCCCCCC)CC[C@H]1CCN(C)c1ccnc2ccc(OC)cc12.O=C(O)C(=O)O", "Inhibition": 93},
      {"smiles": "Cc1cc2ncn(-c3nccc(NCc4ccc(F)c(C)c4)n3)c2cc1C.O=C(O)C(F)(F)F", "Inhibition": 82},
      {"smiles": "Clc1ccccc1/C=C/c1cncnc1Nc1ccc2[nH]c(Cc3ccccc3)nc2c1", "Inhibition": 26},
      {"smiles": "Cc1cc(NCC2CCN(CC3CCCCC3)C2)nc(Nc2ccc(Br)cc2)n1", "note": "(stereo not given)", "Inhibition": 78},
      {"smiles": "O=C(O)C(F)(F)F.O=S(=O)(NCCN1CCCC1)c1ccc(-c2ccc(CNC3Cc4ccccc4C3)cc2)cc1", "Inhibition": 91},
      {"smiles": "Cc1cc(O)c(C(C)C)cc1C1(c2cc(C(C)C)c(O)cc2C)OC(=O)c2ccccc21", "Inhibition": 18},
      {"smiles": "N#CC1(c2ccccc2)CCN(c2nc(NCCCN3CCCC3=O)nc(N3CCCC4CCCCC43)n2)CC1", "note": "(stereo not given)", "Inhibition": 92},
      {"smiles": "Cc1cc(Nc2ccc(C)c(Cl)c2)n2ncnc2n1", "Inhibition": 91},
      {"smiles": "CC[C@H](C)CNC(=O)c1cncc(-c2cccc(CN(C)C3CCN(C)CC3)c2)c1.O=C(O)C(F)(F)F", "Inhibition": 59},
      {"smiles": "CC(C)(C)C1=CC(=NNC(=O)c2ccncc2)C=C(C(C)(C)C)C1=O", "Inhibition": 99},
      {"smiles": "Cn1c(=O)c2cc(C(=O)NCCCN3CCCCCC3)sc2c2ccccc21", "Inhibition": 99},
      {"smiles": "Clc1ccc(CNc2nc(NCCc3c[nH]cn3)nc(N3CCCC4CCCCC43)n2)cc1", "note": "(stereo not given)", "Inhibition": 100},
      {"smiles": "CNc1ccc(CNCc2cccc(-c3ccc(-c4nc5ccccc5[nH]4)cc3)c2)cc1.O=C(O)C(F)(F)F", "Inhibition": 80},
      {"smiles": "CCc1n[nH]c(C(=O)NC2CCN(CC3(c4ccc(OC)cc4)CCCCC3)CC2)c1C", "Inhibition": 90},
      {"smiles": "COc1cc(Cl)c(C)cc1-n1cc(C(=O)c2cc(Br)ccc2O)cc(C#N)c1=O", "Inhibition": 35},
      {"smiles": "COc1ccc(CCNCCCCCCNCCc2ccc(Cl)c3ccccc23)cc1OC.Cl", "Inhibition": 28},
      {"smiles": "CCOc1cc(CNCCCCCCNCc2cc(OCC)c(OCC)c3ccccc23)c2ccccc2c1OCC.CS(=O)(=O)O", "Inhibition": 99},
      {"smiles": "COc1ccc(NC(=O)c2ccc(Br)c(C)c2)cc1N1CCN(Cc2ccccc2)CC1.O=C(O)C(=O)O", "Inhibition": 3},
      {"smiles": "CCc1nc(N)nc(N)c1-c1ccc(Cl)cc1", "note": "[PYRIMETHAMINE]", "Inhibition": 0},
      {"smiles": "CN(CCCN(C)c1cc(NC(=O)c2cccc(F)c2)ccn1)Cc1cccc(O)c1.O=C(O)C(F)(F)F", "Inhibition": 4},
      {"smiles": "CC1CC1C(=O)NC1CCN(CC2(c3ccccc3)CCCCC2)CC1", "note": "(stereo not given)", "Inhibition": 95},
      {"smiles": "c1ccc(-c2cc(NCc3cccc4ccccc34)c3[nH]ncc3n2)cc1", "Inhibition": 5},
      {"smiles": "CCn1c(Sc2ccc([N+](=O)[O-])c(C#N)c2)nnc1-c1cccc(Cl)c1", "Inhibition": 22},
      {"smiles": "O=C(O)C(F)(F)F.OCCN1CCN(Cc2ccc(-c3cccc(-c4nc5cc(C(F)(F)F)ccc5[nH]4)c3)cc2)CC1", "Inhibition": 83},
      {"smiles": "O=C(O)C(F)(F)F.O=S(=O)(NCCN1CCCC1)c1cccc(-c2ccc(CNCc3ccccc3)cc2)c1", "Inhibition": 41},
      {"smiles": "O=c1nc(NCCCCCN2CCC(c3c[nH]c4ccccc34)CC2)[nH]cc1Cc1ccc(Cl)c(Cl)c1", "Inhibition": 8},
      {"smiles": "COc1ccccc1CNC(=O)CCn1c(=O)[nH]c2ccsc2c1=O", "Inhibition": 75},
      {"smiles": "Cc1[nH]c2ccccc2c1C(=O)CSc1nn(-c2ccccc2)c(=S)s1", "Inhibition": 99},
      {"smiles": "Br.CC1(C)NC(N)=NC(=N)N1OCc1cccs1", "Inhibition": 0},
      {"smiles": "Cc1c(CNCCCNc2nc3cscc3[nH]2)sc(C(F)F)c1Br.Cl", "Inhibition": 11},
      {"smiles": "FC(F)c1nc2ccccc2n1-c1nc(N2CCOCC2)nc(N2CCOCC2)n1", "note": "[ZSTK-474]", "Inhibition": 99}
    ]},
    {"tested_on": "HepG2", "test": "GSK_TCMDC: Percent inhibition of human HepG2 cell line. Test compounds present at 10uM.", "format": "functional", "values": [
      {"smiles": "COC(=O)c1ccc(-c2ccc(C(=O)NCC3CCN(c4nc(N)c5cc(OC)c(OC)cc5n4)CC3)cc2)cc1", "Inhibition": "53%"},
      {"smiles": "Br.CCCOc1ccc(OCCCON2C(=N)N=C(N)NC2(C)C)cc1", "Inhibition": "59%"},
      {"smiles": "Cc1cc(NC(=O)Nc2ccc(Cl)cc2F)c2ccccc2n1", "Inhibition": "10%"},
      {"smiles": "CCOc1ccc2[nH]c(C)cc(=NN=Cc3ccccc3F)c2c1", "Inhibition": "0%"},
      {"smiles": "CCCCOC(=O)c1ccc(NC(=O)Nc2ccc(Cn3ncc(N4CCCNCC4)c(Cl)c3=O)cc2)cc1.O=C(O)C(F)(F)F", "Inhibition": "2%"},
      {"smiles": "O=C(Cn1c(CCc2cccc(F)c2F)nc(=O)c2ccccc21)N(Cc1ccc(-c2ccc(C(F)(F)F)cc2)cc1)C1CCN(C2CCOCC2)CC1.O=C(O)C(O)C(O)C(=O)O", "Inhibition": "97%"},
      {"smiles": "O=C(NCC(CCN1CCC(c2c[nH]c3ccccc23)CC1)c1ccccc1)Nc1ccc(Cl)c(Cl)c1", "note": "(stereo not given)", "Inhibition": "46%"},
      {"smiles": "O=C(Nc1cccc(F)c1)N(Cc1ccc(-c2cccc(CN3CCNCC3)c2)cc1)C1CCN(Cc2ccccc2)CC1.O=C(O)C(F)(F)F", "Inhibition": "13%"},
      {"smiles": "CN(CCS(C)(=O)=O)Cc1ccc(-c2ccc3ncnc(Nc4ccc(OCc5cccc(F)c5)c(Cl)c4)c3c2)o1.Cc1ccc(S(=O)(=O)O)cc1", "Inhibition": "25%"},
      {"smiles": "C=C[C@H]1CN(CCCCCCC)CC[C@H]1CCN(C)c1ccnc2ccc(OC)cc12.O=C(O)C(=O)O", "Inhibition": "22%"},
      {"smiles": "Cc1cc2ncn(-c3nccc(NCc4ccc(F)c(C)c4)n3)c2cc1C.O=C(O)C(F)(F)F", "Inhibition": "10%"},
      {"smiles": "Clc1ccccc1/C=C/c1cncnc1Nc1ccc2[nH]c(Cc3ccccc3)nc2c1", "Inhibition": "4%"},
      {"smiles": "Cc1cc(NCC2CCN(CC3CCCCC3)C2)nc(Nc2ccc(Br)cc2)n1", "note": "(stereo not given)", "Inhibition": "0%"},
      {"smiles": "O=C(O)C(F)(F)F.O=S(=O)(NCCN1CCCC1)c1ccc(-c2ccc(CNC3Cc4ccccc4C3)cc2)cc1", "Inhibition": "61%"},
      {"smiles": "Cc1cc(O)c(C(C)C)cc1C1(c2cc(C(C)C)c(O)cc2C)OC(=O)c2ccccc21", "Inhibition": "8%"},
      {"smiles": "N#CC1(c2ccccc2)CCN(c2nc(NCCCN3CCCC3=O)nc(N3CCCC4CCCCC43)n2)CC1", "note": "(stereo not given)", "Inhibition": "0%"},
      {"smiles": "Cc1cc(Nc2ccc(C)c(Cl)c2)n2ncnc2n1", "Inhibition": "6%"},
      {"smiles": "CC[C@H](C)CNC(=O)c1cncc(-c2cccc(CN(C)C3CCN(C)CC3)c2)c1.O=C(O)C(F)(F)F", "Inhibition": "9%"},
      {"smiles": "CC(C)(C)C1=CC(=NNC(=O)c2ccncc2)C=C(C(C)(C)C)C1=O", "Inhibition": "47%"},
      {"smiles": "Cn1c(=O)c2cc(C(=O)NCCCN3CCCCCC3)sc2c2ccccc21", "Inhibition": "32%"},
      {"smiles": "Clc1ccc(CNc2nc(NCCc3c[nH]cn3)nc(N3CCCC4CCCCC43)n2)cc1", "note": "(stereo not given)", "Inhibition": "10%"},
      {"smiles": "CNc1ccc(CNCc2cccc(-c3ccc(-c4nc5ccccc5[nH]4)cc3)c2)cc1.O=C(O)C(F)(F)F", "Inhibition": "18%"},
      {"smiles": "CCc1n[nH]c(C(=O)NC2CCN(CC3(c4ccc(OC)cc4)CCCCC3)CC2)c1C", "Inhibition": "2%"},
      {"smiles": "COc1cc(Cl)c(C)cc1-n1cc(C(=O)c2cc(Br)ccc2O)cc(C#N)c1=O", "Inhibition": "3%"},
      {"smiles": "COc1ccc(CCNCCCCCCNCCc2ccc(Cl)c3ccccc23)cc1OC.Cl", "Inhibition": "100%"},
      {"smiles": "CCOc1cc(CNCCCCCCNCc2cc(OCC)c(OCC)c3ccccc23)c2ccccc2c1OCC.CS(=O)(=O)O", "Inhibition": "100%"},
      {"smiles": "COc1ccc(NC(=O)c2ccc(Br)c(C)c2)cc1N1CCN(Cc2ccccc2)CC1.O=C(O)C(=O)O", "Inhibition": "0%"},
      {"smiles": "CCc1nc(N)nc(N)c1-c1ccc(Cl)cc1", "note": "[PYRIMETHAMINE]", "Inhibition": "71% and 66%"},
      {"smiles": "CN(CCCN(C)c1cc(NC(=O)c2cccc(F)c2)ccn1)Cc1cccc(O)c1.O=C(O)C(F)(F)F", "Inhibition": "0%"},
      {"smiles": "CC1CC1C(=O)NC1CCN(CC2(c3ccccc3)CCCCC2)CC1", "note": "(stereo not given)", "Inhibition": "0%"},
      {"smiles": "c1ccc(-c2cc(NCc3cccc4ccccc34)c3[nH]ncc3n2)cc1", "Inhibition": "7%"},
      {"smiles": "CCn1c(Sc2ccc([N+](=O)[O-])c(C#N)c2)nnc1-c1cccc(Cl)c1", "Inhibition": "8%"},
      {"smiles": "O=C(O)C(F)(F)F.OCCN1CCN(Cc2ccc(-c3cccc(-c4nc5cc(C(F)(F)F)ccc5[nH]4)c3)cc2)CC1", "Inhibition": "29%"},
      {"smiles": "O=C(O)C(F)(F)F.O=S(=O)(NCCN1CCCC1)c1cccc(-c2ccc(CNCc3ccccc3)cc2)c1", "Inhibition": "54%"},
      {"smiles": "O=c1nc(NCCCCCN2CCC(c3c[nH]c4ccccc34)CC2)[nH]cc1Cc1ccc(Cl)c(Cl)c1", "Inhibition": "21%"},
      {"smiles": "COc1ccccc1CNC(=O)CCn1c(=O)[nH]c2ccsc2c1=O", "Inhibition": "0%"},
      {"smiles": "Cc1[nH]c2ccccc2c1C(=O)CSc1nn(-c2ccccc2)c(=S)s1", "Inhibition": "0%"},
      {"smiles": "Br.CC1(C)NC(N)=NC(=N)N1OCc1cccs1", "Inhibition": "60%"},
      {"smiles": "Cc1c(CNCCCNc2nc3cscc3[nH]2)sc(C(F)F)c1Br.Cl", "Inhibition": "1%"},
      {"smiles": "FC(F)c1nc2ccccc2n1-c1nc(N2CCOCC2)nc(N2CCOCC2)n1", "note": "[ZSTK-474]", "Inhibition": "47%"}
    ]}
  ]
}
